In the library only some 12% were active in any assay of this set; here they are far more common.
JMJD2A Tudor inh: qHTS Assay for Inhibitors of JMJD2A-Tudor Domain. Lysine-specific demethylase 4A (Homo sapiens), O75164. AlphaScreen JMJD2A-Tudor / H3K4me3 peptide binding. Potency, µM (titrated, usually from 114 µM), hits mostly inhibitors. 4.4% of 390,000 active; note: nearly all actives have a fitted effect of over 50% in size
BAZ2B inh: qHTS Assay for Inhibitors of BAZ2B | AlphaScreen BAZ2B-H3K14Ac peptide displacement | Potency, µM (highest dose often 114 µM), hits mostly inhibitors | 4.4% of 360,000 active | AID 504333, 2011; note: nearly all actives have a fitted effect of over 60% in size
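BAZ2B (50 nM) with biotin-H3(5-23)K14Ac peptide (50 nM) in PBS pH 7.4, 0.01% Tween-20, preformed 30 min, then compound 30 min at room temperature; top concentration 110uM. AlphaScreen streptavidin donor/nickel chelate acceptor beads (10 ug/mL final), 20 min dark, signal read.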
HP1b binding inh: HTS for Inhibitors of HP1-beta Chromodomain Interactions with Methylated Histone Tails. Chromobox protein homolog 1 (Homo sapiens), P83916. 0.56% of 390,000 active. Potency, µM (titrated, usually from 114 µM), most hits filed as inhibitors. AlphaScreen HP1-beta / biotin-H3K9me3 peptide binding; note: nearly all actives have a fitted effect of over 70% in size
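Compound inhibition of the preformed complex between 50 nM HP1-beta and 50 nM biotinylated H3K9me3 peptide was read by AlphaScreen. Buffer was PBS pH 7.4 with 0.01% Tween-20. Incubations ran 30 min at room temperature, with 10 ug/mL donor/acceptor beads.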
Sfp PPTase inh: qHTS Assay for Inhibitors of Bacillus subtilis Sfp phosphopantetheinyl transferase (PPTase). Biochemical Sfp PPTase activity, qHTS. 4'-phosphopantetheinyl transferase ffp (Bacillus subtilis), Q9F4F7. 3.5% of 310,000 active. Potency, µM, usual class: inhibitors;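 note: the enzyme is Sfp with the accession as filed and its product quenches rhodamine fluorescence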
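Sfp 15 nM + cpd, 15 min RT; start w/ rhodamine-CoA 5 uM, BHQ-2-YbbR 12.5 uM (final); 50 mM Hepes pH 7.6, 10 mM MgCl2, 0.01% NP-40, 0.01% BSA; read 525/598 nm at 0 and 30 min.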
G9a block: qHTS Assay for Inhibitors of Histone Lysine Methyltransferase G9a; Histone-lysine N-methyltransferase EHMT2 (Homo sapiens), Q96KQ7; G9a H3K9 monomethylation, AlphaScreen, 2 h; Potency, µM (highest dose often 102 µM), hits mostly inhibitors; 8.8% of 350,000 active; AID 504332, 2011; note: nearly all actives have a fitted effect of over 75% in size
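Readings reflect AlphaScreen signal from monomethyl-H3K9 antibody detection. HMT at 20 nM; substrate b-H3K9 500 nM; cofactor SAM 20 uM; 2 h RT reaction; compounds tested as titrations in qHTS with 15 min preincubation.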
Of the large screens only hits and unclear results are named; the others gave an inactive call. Calls come from the whole dose curve; as a rule, active = well fitted curve in the direction sought with a large enough effect; inconclusive = small, poorly fitted or top-dose-only effect, or another doubt; inactive = no such curve, though single readings can be large; an effect the other way counts as inactive or inconclusive.

Cc1ccc(C(=O)O/N=C/C2=C(Cl)c3ccccc3CC2)cc1	Sfp PPTase inh inconclusive
CN(C)c1ccc(Nc2ncnc3c2c(-c2ccccc2)cn3-c2cccc(Cl)c2)cc1	JMJD2A Tudor inh 12.6µM, BAZ2B inh 4.47µM, HP1b binding inh inconclusive, G9a block 8.91µM (no result: Sfp PPTase inh)
Cc1ccc(C)c(OCCSc2nnc(-c3cccnc3)n2N)c1	none
Cc1cccc(OCC(=O)N(Cc2ccc(N(C)C)cc2)C2CCS(=O)(=O)C2)c1 (centres undefined)	JMJD2A Tudor inh inconclusive, BAZ2B inh inconclusive (no result: G9a block)
C#CCOCCOCCOCCNc1nc(N2CCN(C(=O)[C@H](CCCCN)n3cc([C@@H](N)CO)nn3)CC2)nc(N2CCN(C(=O)[C@H](Cc3cc4ccccc4[nH]3)n3cc([C@@H](N)CC(C)C)nn3)CC2)n1	BAZ2B inh 45µM (no result: JMJD2A Tudor inh, HP1b binding inh)
CCn1c(CSc2nc3ccccc3s2)nc2ccccc21	G9a block 10µM
C=CCSc1nc2ccsc2c(=O)n1-c1ccccc1	none
CCOC(=O)c1c(NC(=O)c2cc(CC(C)C)on2)sc(C(C)=O)c1C	G9a block 7.9µM
COc1cccc(CN2CCNC(=O)C2CC(=O)NC2CCCC2)c1OC (centres undefined)	G9a block 40µM
CCN(CC)C(=O)CSc1n[nH]c(=S)n1N	Sfp PPTase inh 50.1µM (no result: G9a block)
CC1CCN(CCOCCOc2ccc(Cl)cc2Br)CC1	JMJD2A Tudor inh 4.5µM, BAZ2B inh 79µM, HP1b binding inh inconclusive, Sfp PPTase inh 56µM, G9a block 10µM
COc1cc(C2CC(=O)Oc3c(C(CCN4CCOCC4)c4ccc(N(C)C)cc4)c(OC)cc(OC)c32)cc(OC)c1OC (centres undefined)	JMJD2A Tudor inh 39.8µM, BAZ2B inh 44.7µM, HP1b binding inh inconclusive, G9a block inconclusive
CN(C)CCCNc1nc2sc3c(c2c(=O)n1CCc1ccccc1)CCCCC3	JMJD2A Tudor inh inconclusive, BAZ2B inh inconclusive, HP1b binding inh inconclusive, G9a block 45µM
O=C(O)CCC(=O)NNc1ncnc2ccccc12	BAZ2B inh inconclusive, Sfp PPTase inh 56.2µM
CNC1CCCN(c2c(F)cc3c(=O)c(C(=O)O)cn(C4CC4)c3c2OC)C1 (centres undefined)	none (no result: JMJD2A Tudor inh, BAZ2B inh, HP1b binding inh)
CCC(C)c1ccc(OCCn2ccnc2)cc1 (centres undefined)	JMJD2A Tudor inh 20µM, BAZ2B inh 50.1µM, G9a block inconclusive
Cc1ccc(C)n1-c1ccc(-c2nnco2)cc1	G9a block 44.7µM (no result: JMJD2A Tudor inh, HP1b binding inh)
CCOc1ccc2nc(/N=C/c3nc(-c4ccc(Br)cc4)oc3O)sc2c1	HP1b binding inh inconclusive, Sfp PPTase inh inconclusive
O=C(CCCc1ccccc1)NCc1cn2ccsc2n1	G9a block inconclusive
Cc1nc2sccn2c(=O)c1S(=O)(=O)NCC(C)c1ccccc1 (centres undefined)	none
O=C(c1cnc(N2CCN(c3ncccn3)CC2)c2ccccc12)N1CCN(c2ncccn2)CC1	none
CCCC[C@@H]1CNC(=O)C(=O)N1CC(C)(C)C	none
COc1ccc(OC)c(Nc2nc(-c3sc(C)nc3C)cs2)c1	JMJD2A Tudor inh 40µM, BAZ2B inh 32µM, HP1b binding inh inconclusive, Sfp PPTase inh inconclusive, G9a block 50µM
CCNC(=O)COC(=O)c1cc(-c2ccc(OC)cc2)nc2ccccc12	none
CCOc1ccc(NC(=O)CN(C)CC(=O)Nc2cc(Cl)ccc2C#N)cc1OCC	none
CCOC(=O)C1CCN(C(=O)CCS(=O)(=O)c2ccc3c(c2)CC(C)N3C(=O)CC)CC1 (centres undefined)	none (no result: BAZ2B inh)
NS(=O)(=O)c1ccc(CCNC(=O)C(=O)NCC2OCCN2C(=O)c2ccc3c(c2)OCO3)cc1 (centres undefined)	none
CCCCC(=O)C1CCN(Cc2ccccc2)CC1	none
CCc1ccc(N=C2NC(=O)CS2)cc1	none
Cc1ccc(-c2n[nH]c3c2CCC3)cc1	none
COc1cc(C)ccc1OCc1cc(C(=O)N2CCCCCC2)no1	JMJD2A Tudor inh 16µM (no result: G9a block)
COC(=O)c1c(NC(=O)CN2CCCC(C)C2)c2c(C)cccc2n1C (centres undefined)	none
CC(C)CCNC(=O)c1ccc2c(SCC(=O)O)c3c(nc2c1)CCCC3	G9a block inconclusive
O=C(O)c1ccc(-n2cccc2/C=C2/NC(=O)N(c3cccc(Cl)c3)C2=O)cc1	JMJD2A Tudor inh 20µM, BAZ2B inh 16µM, HP1b binding inh inconclusive, Sfp PPTase inh inconclusive, G9a block 8.9µM
Cc1ccc(Oc2nc(CN3CCOCC3)nc3sc4c(c23)CCC(C)C4)cc1 (centres undefined)	JMJD2A Tudor inh inconclusive, BAZ2B inh inconclusive, Sfp PPTase inh inconclusive, G9a block 79µM
Brc1ccc(NC(c2ccccc2)c2ccncc2)cc1 (centres undefined)	JMJD2A Tudor inh 56µM, BAZ2B inh 71µM, G9a block inconclusive
CN1CCN(c2ccccc2NC(=O)c2ccc([N+](=O)[O-])o2)CC1	BAZ2B inh inconclusive (no result: G9a block)
COc1ccc(OC)c(N(CC(=O)Nc2ccccc2)S(C)(=O)=O)c1	none
Cc1[nH]nc2c1-c1nc3ccccc3nc1C(C)(C)C2	G9a block inconclusive
CCOc1ccc(NCC(=O)c2ccc(C)cc2)cc1	JMJD2A Tudor inh inconclusive, BAZ2B inh 35.5µM
COC(=O)c1sc(-c2ccc(Cl)cc2)cc1NC(=O)COCC(=O)O	BAZ2B inh inconclusive, G9a block 56µM
COC(=O)Cc1cc(=O)n(-c2nc3ccccc3[nH]2)[nH]1	JMJD2A Tudor inh 18µM, BAZ2B inh 7.9µM
COc1cccc(CNC(=O)Cc2ccc(NC(=O)N3CCCCc4ccccc43)cc2)c1OC	none (no result: Sfp PPTase inh)
COc1ccc(NC(=O)C(NCC(C)C)c2ccccc2)cc1Cl (centres undefined)	JMJD2A Tudor inh 4.47µM, BAZ2B inh 39.8µM, HP1b binding inh 15.8µM, Sfp PPTase inh 50.1µM, G9a block 50.1µM
CCn1c(SCC(=O)OC)nc2cc(S(=O)(=O)N3CCOCC3)ccc21	none (no result: Sfp PPTase inh)
N#C/C(=C/c1cn[nH]c1-c1cccc(Br)c1)C(=O)O	none
COC(=O)CCC(=O)Oc1ccc(OC(=O)CCC(=O)OC)cc1	G9a block 50µM (no result: JMJD2A Tudor inh, HP1b binding inh)
CCN(CC)S(=O)(=O)c1cccc(-c2nnc(SCC(=O)NC3CCCCCC3)n2N)c1	none
COc1ccc(N/C(=C2\CCCC2=O)C2CCCCC2)cc1	JMJD2A Tudor inh 56µM (no result: BAZ2B inh, Sfp PPTase inh, G9a block)
COc1cc(C(CCN2CCOCC2)c2c(OC)cc(OC)c3c(-c4ccccc4)cc(=O)oc23)cc(OC)c1OC (centres undefined)	JMJD2A Tudor inh 79.4µM, Sfp PPTase inh inconclusive, G9a block inconclusive (no result: BAZ2B inh)
CC(=O)N1CCCc2cc(S(=O)(=O)Nc3ccc(OC(F)(F)F)cc3)ccc21	none (no result: Sfp PPTase inh)
CCOC(=O)c1n[nH]n2c1nc(=S)c1ccccc12	JMJD2A Tudor inh 89µM, Sfp PPTase inh inconclusive, G9a block 10µM
CCOC(=O)Cn1nc(C)n(-c2ccc(Br)cc2)c1=O	G9a block inconclusive
